This passage reports Potency, outcome and max response results from PubChem BioAssay (Tox21).

In assay [1] the target is Nuclear receptor subfamily 1 group I member 3 (Homo sapiens) (UniProt Q14994). Kind of assay: qHTS assay to identify small molecule agonists of the constitutive androstane receptor (CAR) signaling pathway (AID 1224839). Also: nearly all actives have a fitted effect of over 15% in size. Also: potency is read from the fitted curve at half-maximal effect.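 As to activation: HepG2 cells stably carrying human CAR and a CYP2B6 luciferase reporter; series mostly up to about 92 µM.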 In short, it runs like this: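 Readout: firefly luciferase luminescence via ONE-Glo. System: HepG2 double-stable for hCAR and CYP2B6-2.2kb. Conditions: 15-point compound titration, PK11195 at 0.75 uM final, 24 h incubation.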
For orientation: qHTS replaces the single test concentration by a dilution series.

Assay [2] can be described thus: qHTS assay to identify small molecule antagonists of the estrogen related receptor signaling pathway with the pleiotropic PPARgamma coactivator (PGC) from Tox21 10K library - cell viability counter screen (AID 1224840; active = well fitted cell-killing curve with a large enough effect in the repeat runs, not every such curve was filed as active; also: nearly all actives have a fitted effect of over 40% in size). In short, it runs like this: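 Seeded PGC/ERR cells (2,000/well, 6 h, 37 C/5% CO2) get compound by pin tool; 17.5 h incubation at 37 C; CellTiter-Fluor added, 30 min, fluorescence measured.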

A short description of assay [3]: qHTS assay to identify small molecule antagonists of the estrogen related receptor signaling pathway with the pleiotropic PPARgamma coactivator (PGC) from Tox21 10K library (AID 1224841; call rule not given here; also: series mostly up to about 92 µM; actives are mostly falling curves and most rising ones were filed inactive; nearly all actives have a fitted effect of over 50% in size). In short, it runs like this:
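Test chemicals dissolved in DMSO were applied to pre-incubated (6 h) PGC/ERR cells at 2,000 cells/well for an 18 h, 37 C treatment; reporter luminescence was then read using One-Glo.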

Assay [4] is described as follows: qHTS assay to identify small molecule agonists of the estrogen related receptor signaling pathway with the pleiotropic PPARgamma coactivator (PGC) from Tox21 10K library (AID 1224842). Also: nearly all actives have a fitted effect of over 15% in size. A digest of the protocol:
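PGC/ERR reporter cells (NTP line) were seeded 2,000 per well, rested 6 h at 37 C/5% CO2, then pin-dosed with compounds in DMSO for 18 h at 37 C; luciferase read by One-Glo luminescence after 30 min at room temperature.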

For assay [5], the target named is Thyrotropin receptor (Homo sapiens) (UniProt P16473). Kind of assay: qHTS assay to identify small molecule agonists of the thyroid stimulating hormone receptor (TSHR) signaling pathway (AID 1224843; calls by dose curve; also: nearly all actives have a fitted effect of over 45% in size). In short, it runs like this: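 Using 15 concentrations per compound in triplicate, cAMP production was monitored in TSHR-HEK293 cells after 30 min compound incubation at RT; HTRF reagents followed, with fluorescence intensity recorded after 1 h.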

Assay [6] can be described thus: qHTS assay to identify small molecule agonists of H2AX (AID 1224845; active = well fitted activation curve with a large enough effect in the signal ratio in the repeat runs, not every such curve was filed as active; the % refers to the signal ratio). A digest of the protocol:
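Wild-type CHO-K1 cells plated overnight, then exposed 3 hr at 37C to compounds at 15 concentrations (0.76% DMSO). Lysed, then HTRF anti-pH2AX(S139)-cryptate/anti-H2AX-d2 detection after 24 hr at room temperature; emissions 665 and 620 nm.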

Assay [7] is described as follows: qHTS assay to identify small molecule agonists of the hypoxia (HIF-1) signaling pathway (AID 1224846; active = well fitted activation curve with a large enough effect in the signal ratio in the repeat runs, not every such curve was filed as active; the % refers to the signal ratio). A digest of the protocol:
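Reporter induction in HRE-bla ME-180 cells is taken as agonism: cells sit 5 hrs after plating, receive compounds or DMSO only, incubate 17 hrs at 37C under 5% CO2, and are loaded with CCF4-AM for beta-lactamase FRET measurement.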

A short description of assay [8]: qHTS assay to identify small molecule agonists of H2AX - cell viability counter screen (AID 1224847; calls by dose curve; also: top concentration of the series differs between compounds; nearly all actives have a fitted effect of over 30% in size). A digest of the protocol: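 For this counter screen, overnight-attached CHO-K1 cells received test compounds (15 concentrations, 0.76% DMSO final); 3 hr later at 37C, CellTiter-Glo reagent was added and luminescence recorded after 30 min at room temperature.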
Assay [9] is described as follows: qHTS assay to identify small molecule antagonists of the estrogen related receptor (ERR) signaling pathway from Tox21 library (AID 1224848). Also: nearly all actives have a fitted effect of over 50% in size. In short, it runs like this:
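Tox21 10K compounds in DMSO tested for ERR pathway antagonism in NTP's ERR cell line; 18 h, 37 C exposure; ONE-Glo luminescence.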

The nature of assay [10]: qHTS RealTime-Glo MT Cell Viability Assay in HepG2 cells - 24 hour (AID 1224867). Also: nearly all actives have a fitted effect of over 50% in size. In short, it runs like this:
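HepG2 suspension premixed with RealTime-Glo reagents is plated at 600 cells per well and left 5 h at 37 C/5% CO2. Compounds in DMSO then go in, and bioluminescence reflecting viable cell number is recorded over 40 h.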

Assay [11] can be described thus: qHTS RealTime-Glo MT Cell Viability Assay in HEK293 cells - 32 hour (AID 1224868). Also: top concentration of the series differs between compounds; nearly all actives have a fitted effect of over 50% in size. In short, it runs like this:
(§1)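 Reads taken at 0, 8, 16, 24, 32 and 40 h from the same wells. HEK293 cells (600/well) carried RealTime-Glo reagents from seeding, with compound added after a 5 h settle at 37 C.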

The nature of assay [12]: qHTS RealTime-Glo MT Cell Viability Assay in HepG2 cells - 40 hour (AID 1224870). Also: nearly all actives have a fitted effect of over 50% in size. In short, it runs like this: (§2)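 HepG2 cells mixed with RealTime-Glo MT reagents (NanoLuc plus cell-permeant prosubstrate) were seeded at 600 cells/well, incubated 5 h at 37 C/5% CO2, then pinned with compounds in DMSO; nonlytic luminescence tracked viability during 40 h treatment.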
Assay [13] is described as follows: A CellTox Green Cytotoxicity Assay to monitor cytotoxicity in HEK293 cells - 40 hour (AID 1224871). Also: nearly all actives have a fitted effect of over 45% in size. Also: potency is read from the fitted curve at half-maximal effect. In short, it runs like this: (§3)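 Tox21 screen in HEK293: membrane-impermeant cyanine dye fluoresces on binding dead-cell DNA; compound pinned 5 h post-seeding, plates held at 37 C, signal read repeatedly through 40 h.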
Assay [14] in a line: qHTS RealTime-Glo MT Cell Viability Assay in HEK293 cells - 16 hour (AID 1224872). In short, it runs like this:
as §1

Assay [15] in a line: qHTS RealTime-Glo MT Cell Viability Assay in HepG2 cells - 8 hour (AID 1224873). Also: nearly all actives have a fitted effect of over 55% in size. A digest of the protocol: as §2
The nature of assay [16]: qHTS RealTime-Glo MT Cell Viability Assay in HEK293 cells - 40 hour (AID 1224874). Also: nearly all actives have a fitted effect of over 50% in size. As to conditions: RealTime-Glo luminescence; max response: stronger effect = lower value. In short, it runs like this:
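HEK293 + NanoLuc + prosubstrate, 600 cells/well; 5 h, 37 C/5% CO2; compound 23 nL in DMSO by pintool; 37 C; luminescence read at 0, 8, 16, 24, 32 and 40 h time points.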

Assay [17] can be described thus: A CellTox Green Cytotoxicity Assay to monitor cytotoxicity in HEK293 cells - 24 hour (AID 1224875). Also: series mostly up to about 77 µM; nearly all actives have a fitted effect of over 45% in size. A digest of the protocol: as §3
Assay [18] can be described thus: A CellTox Green Cytotoxicity Assay to monitor cytotoxicity in HEK293 cells - 0 hour (AID 1224869). Also: nearly all actives have a fitted effect of over 50% in size. Also: potency is read from the fitted curve at half-maximal effect. A digest of the protocol: as §3
Assay [19] is described as follows: qHTS assay to identify small molecule agonists of the hypoxia (HIF-1) signaling pathway - cell viability counter screen (AID 1224844; calls by dose curve; also: nearly all actives have a fitted effect of over 50% in size). In short, it runs like this: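 HRE-bla ME-180; 0.5% dFBS; cpd 17 h, 37C, 5% CO2; CellTiter-Glo lum., 30 min RT, post-FRET read, same wells.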
Assay [20] can be described thus: qHTS assay to identify small molecule agonists of the estrogen related receptor (ERR) signaling pathway from Tox21 library (AID 1224849; calls by dose curve; also: nearly all actives have a fitted effect of over 15% in size). In short, it runs like this: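 Tox21 compounds tested for ERR agonism in an NTP reporter cell line: 18 h treatment at 37 C, then ONE-Glo luminescence.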

Unmarked numbers belong to inactive results. Records with an inconclusive call do not appear. The source made the active and inactive calls. Unless noted, calls follow the shape of the dose curve; as a rule, active = well fitted curve in the direction sought with a large enough effect in the repeat runs; inconclusive = weak or mixed curves; inactive = no such curve, though single readings can be large; an effect the other way counts as inactive or inconclusive.
% is scaled to controls: 0 for no effect and ±100 for the full control effect.

Sequence of Thyrotropin receptor (Homo sapiens) (P16473 whole entry, looked up): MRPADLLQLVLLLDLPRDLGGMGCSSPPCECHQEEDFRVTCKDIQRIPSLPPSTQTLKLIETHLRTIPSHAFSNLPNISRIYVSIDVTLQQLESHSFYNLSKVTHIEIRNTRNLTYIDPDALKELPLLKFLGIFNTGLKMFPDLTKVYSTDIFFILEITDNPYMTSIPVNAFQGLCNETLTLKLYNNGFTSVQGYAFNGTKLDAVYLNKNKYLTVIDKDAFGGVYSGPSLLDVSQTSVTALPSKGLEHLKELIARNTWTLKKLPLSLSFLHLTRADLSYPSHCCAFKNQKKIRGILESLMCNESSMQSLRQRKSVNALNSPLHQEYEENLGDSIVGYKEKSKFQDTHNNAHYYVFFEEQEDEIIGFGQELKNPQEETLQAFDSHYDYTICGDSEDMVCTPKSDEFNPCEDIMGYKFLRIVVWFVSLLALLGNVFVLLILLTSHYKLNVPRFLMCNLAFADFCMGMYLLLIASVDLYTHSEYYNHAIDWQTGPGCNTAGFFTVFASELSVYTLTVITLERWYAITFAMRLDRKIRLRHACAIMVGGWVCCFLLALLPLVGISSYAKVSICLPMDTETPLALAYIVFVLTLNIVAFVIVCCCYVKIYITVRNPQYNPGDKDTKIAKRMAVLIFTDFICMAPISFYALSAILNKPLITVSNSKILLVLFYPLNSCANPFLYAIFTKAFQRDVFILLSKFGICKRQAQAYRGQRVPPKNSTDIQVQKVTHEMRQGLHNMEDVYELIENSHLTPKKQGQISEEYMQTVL
Sequence of Nuclear receptor subfamily 1 group I member 3 (Homo sapiens) (Q14994 whole entry, looked up): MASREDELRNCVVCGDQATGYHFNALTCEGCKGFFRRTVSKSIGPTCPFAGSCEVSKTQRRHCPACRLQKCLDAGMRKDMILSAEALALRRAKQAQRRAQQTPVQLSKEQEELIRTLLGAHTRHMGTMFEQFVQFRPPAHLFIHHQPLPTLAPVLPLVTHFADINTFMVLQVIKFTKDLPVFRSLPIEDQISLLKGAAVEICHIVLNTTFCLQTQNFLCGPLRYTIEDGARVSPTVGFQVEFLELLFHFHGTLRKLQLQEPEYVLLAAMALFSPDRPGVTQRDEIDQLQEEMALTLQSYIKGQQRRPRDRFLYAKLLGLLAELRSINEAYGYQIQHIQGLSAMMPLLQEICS

`CC(=O)c1ccc(OCC(=O)N2CCCCC2)cc1`: in assay [1], the Potency is 18.8 µM (active). Moreover, the result in assay [2], in assay [4], in assay [5], in assay [6], in [7] and in assay [10] was inactive. Also, the compound was called inactive in assay [12] and in [15]. The Potency result in assay [3], in [8], in assay [9], in assay [11], in [13] and in [14] was “inactive” each time. The Potency entry in assay [17] was “inactive”. Also, the max response in assay [16] was 1.3%.
`O=C(O)C(=O)Nc1cccc(-c2nn[nH]n2)c1`: the Potency result in [1], in assay [8], in assay [11], in assay [18], in [13] and in assay [14] was “inactive” in each case. In [17], the Potency result is “inactive”. Besides, the result in assay [2], in assay [5], in assay [6], in assay [7] and in assay [10] was inactive. The max response in assay [16] was 0.908%.
`O=C(/C=C/c1ccccc1)NCCO`: the Potency entry in [1], in assay [8], in assay [11] and in assay [14] was “inactive” each time. For the same compound, the compound was classed as inactive in [2], in [5], in assay [19], in [6], in assay [10] and in [12]. Also, the compound was classed as inactive in [15]. The Potency was 9.52 µM (active) in assay [18] and 7.56 µM (active) in assay [13]. Besides, in assay [16], the max response is -3.72%.
`Cc1ccccc1C(=O)N1CC/C(=N\OS(=O)(=O)O)c2ccc(Cl)cc21`: the Potency result in assay [1], in assay [8], in assay [9], in assay [11], in assay [18] and in [13] was “inactive” in each case. Moreover, the Potency result in assay [14] and in assay [17] was “inactive” in each case. Further, the compound was classed as inactive in assay [2], in assay [4], in assay [5], in assay [19], in assay [7] and in [20]. The call in assay [10], in [12] and in assay [15] was inactive. Also, in assay [16], the max response was -2.43%.
`CCCCCC1CCCC(=O)O1` (stereo not drawn): the Potency entry in assay [1], in assay [3], in assay [8], in assay [9], in [11] and in assay [13] was “inactive” throughout. Moreover, the Potency result in assay [14] and in [17] was “inactive” throughout. The call in [2], in [4], in [5], in assay [19], in assay [6] and in assay [7] was inactive. In addition, the call in assay [20], in assay [10], in assay [12] and in assay [15] was inactive. Besides, the max response in [16] is 7.32%.
With `F[Si-2](F)(F)(F)(F)F`, the Potency entry in assay [1], in [3], in [8], in assay [9], in [11] and in assay [18] was “inactive” in each case. The Potency result in [13], in [14] and in assay [17] was “inactive” each time. Also, the outcome in assay [2], in assay [4], in [19], in [6], in assay [20] and in assay [10] was inactive. Also, the call in assay [12] and in [15] was inactive. Also, in [16], the max response is -1.11%.
`CC(=O)N1CCN(c2ccc(O)cc2)CC1`: the Potency result in assay [1], in assay [8], in [11], in assay [13], in assay [14] and in [17] was “inactive” in each case. Besides, the result in [2], in [5], in assay [19], in assay [7], in assay [10] and in assay [12] was inactive. In addition, the compound was classed as inactive in assay [15]. In assay [16], the max response is 7.56%.
For the compound `Nc1nc(=O)n([C@@H]2O[C@H](CO)[C@@H](O)[C@@H]2F)cc1I`, the Potency result in [1], in [8], in assay [11], in [18], in [13] and in [14] was “inactive” in each case. For the same compound, the Potency result in assay [17] is “inactive”. The compound was classed as inactive in assay [2], in assay [5], in assay [6], in assay [7], in assay [10] and in assay [12]. Further, the call in assay [15] was inactive. Besides, the max response in assay [16] is 3.93%.
